Measured values published in ChEMBL document CHEMBL3988442, “University of Dundee, Small-Polar-MMV Screening Library” (2021).
The whole screen tested about 48,000 compounds, of which about 13,000 (27%) showed an effect of 50% or more. Some of the results follow.

tested on: Wolbachia pipientis; experiment: Anti-Wolbachia Cell-Based Screen; type: functional; set-up: scale not given: in the data most compounds retested in dose-response had high values; conditions: 5 µM

Compound	Percent Effect [%]
CCOc1ccccc1C(CC(=O)Nc1nc(C)cs1)NC(C)=O (stereo not given)	0.8837
O=C(O)C(F)(F)F.O=C(O)C(F)(F)F.c1csc(CN2Cc3[nH]nc(COCC4CC4)c3C2)c1	-16.32
Cc1occc1C(=O)N1CCn2cnc(COCC3CC3)c2C1	-3.111
OCCn1nccc1C1CCN(CCCOc2ccc(F)cc2)CC1	-1.646
C[C@@H](NCc1cccc(Cl)c1)c1onc(-c2ccc(F)cc2)c1C(=O)O.Cl	-9.594
Clc1ccccc1CCn1ccnc1-c1cn(C2CCNCC2)nn1	101.1
COc1ccc(CN2CCCC2)cc1Oc1ccc2c(c1)CC(CN)O2 (stereo not given)	-16.95
CCC(C)(C)NC(=O)Cn1nc(C)nc1-c1cccc(C)c1	-9.782
CC1c2ncc(COc3cccnc3)n2CCN1Cc1cnn(C)c1.O=C(O)C(F)(F)F.O=C(O)C(F)(F)F (stereo not given)	101.1
COCCN1CCC(CNC(=O)C2(c3ccc(Br)cc3)CCCC2)C1 (stereo not given)	150.6
CCN(CCN1CCOCC1)C(=O)c1cccnc1	-15.37
COc1ccc(C(C)Nc2ncc(C(N)=O)cc2Cl)cc1F (stereo not given)	-11.64
Cc1nc2n(n1)CC(NCC(=O)N(C)Cc1cccs1)CC2 (stereo not given)	8.702
C=C(C)CNc1ccc(C(=O)N(CC)Cc2nccn2C)cn1	-22.79
CN(Cc1cc(C2CC2)[nH]n1)C(=O)C(c1cccnc1)N1CCCC1 (stereo not given)	5.078
CC(NC(=O)CNCCn1cccn1)c1ccc2c(c1)CCCC2 (stereo not given)	2.456
O=C(c1cc2ccccc2c(=O)[nH]1)N1CCN(CCO)CC1	-3.156
Cc1ncsc1C(=O)N1CCCC1c1c(C)nn(C)c1Cl (stereo not given)	100
CC(C)N1CCC(Cc2cncc(-c3cccc(C(=O)O)c3)n2)C1 (stereo not given)	113.7
CCc1ccc(CNc2cc(N3CCCC3CO)ncn2)s1 (stereo not given)	110.8
CNC(=O)CCCNCc1c(C)nn(CC(C)C)c1N(C)C	0.5097
CCCc1cc(C(=O)Nc2nc(SC)ns2)n(C)n1	129.6
CCn1cc(CN2C[C@H]3CC[C@@H]2CN(C(=O)c2cnccn2)C3)cn1	6.074
CN1CC(C(=O)NCCc2ccc3c(c2)OCO3)CC1=O (stereo not given)	94.15

Compound	Percent Effect [%]
CCCC(=O)N(Cc1ccncc1)C(C)CC (stereo not given)	-14.56
CN(C)c1cc(CNC(=O)c2n[nH]c(=O)c3ccccc23)ccn1	128.9
Cc1cc(C(C)(O)CNC(=O)c2ccc(Br)o2)c(C)o1 (stereo not given)	-12.89
CCCS(=O)(=O)N1CC(=O)N(CCCc2ccccc2)CC(O)C1 (stereo not given)	106.2
Cc1cnn(CC2CCCN2C(=O)Cc2c(C)noc2Cl)c1 (stereo not given)	116
O=C(COC1CCCC1)N1C[C@@H]2CN(Cc3ccoc3)CCO[C@@H]2C1.O=C(O)C(F)(F)F	-10.48
CCN(CC)S(=O)(=O)c1ccc(C(F)(F)F)cc1C#N	-8.635
Cn1cccc1C(=O)N1CCC2(CC1)CC(N1CCOCC1)C2.O=C(O)C(F)(F)F	103.3
Cc1c(C(=O)NS(=O)(=O)c2ccc(F)cc2)cnn1CC(C)C	6.603
O=C(c1ccc(SC(F)(F)F)cc1)N1CCOCC1c1ncon1 (stereo not given)	-6.89
CC(C1CC1)N(C)C(=O)c1cnc(-c2ccc3c(c2)OCO3)s1 (stereo not given)	-9.871
Cc1ccsc1CN1CCC2(CC1)CC(OCc1cccnc1)CO2.O=C(O)C(F)(F)F.O=C(O)C(F)(F)F (stereo not given)	12.52
CC(C)CNC(=O)CC1OCCc2ccsc21 (stereo not given)	-17.3
O=C(NCc1nnc2n1CCC2)NCC1(c2cccc(F)c2)CC1	112.3
Cc1csc(C2CCCCN2C(=O)CCn2cncn2)n1 (stereo not given)	8.818
O=c1ccc2c(n1Cc1ccncc1)CCN(C1CCOC1)CC2 (stereo not given)	8.67
N#Cc1cc(F)ccc1NCc1ccc(Cn2cncn2)cc1	1.669
COc1ccc(NC(=O)N2CCN(c3ncccn3)CC2)cn1	4.438
CCC(=O)N1CCN(C(=O)Nc2ccccc2-c2cccs2)CC1	-6.486
NC(=O)c1csc(C(=O)N2CCCCC2Cn2cccn2)c1 (stereo not given)	-5.921
Cc1cc(NC(=O)N(C)CCN2CCN(c3ccccc3)CC2)on1	-6.324
CCc1cc(C(=O)NCC2CCN(Cc3ccncc3)CC2)on1	4.058
CNc1cccc(C2CCCN(C(C)=O)C2)n1 (stereo not given)	2.608
O=C(C1CCC2(CCN(c3nncs3)CC2)CO1)N1CCCC1.O=C(O)C(F)(F)F (stereo not given)	-6.023

Compound	Percent Effect [%]
O=S(=O)(NCC1(O)CCOCC1)c1c(F)cccc1F	-2.026
CNc1ncc(CN(C)C(=O)c2ccccc2C2CCNC2)cn1 (stereo not given)	-12.29
COC(=O)CS(=O)(=O)CCC(=O)N1CCCC1c1ccsc1 (stereo not given)	0.3686
Cc1nnc2n1CCN(C(=O)c1ccn(-c3cccc(F)c3)n1)C2	108.9
Cc1ccc(C(=O)NC2CCCN(CC(N)=O)C2)c(=O)[nH]1 (stereo not given)	108.8
O=C(O)C(F)(F)F.c1cnc(NCc2nnn3c2CN(CC2CC2)CCC3)nc1	97.82
CC(NC(=O)c1cccs1)C(=O)NS(=O)(=O)c1cccc(C#N)c1 (stereo not given)	3.018
CCNc1cc2c(nn1)CCN(C(=O)C1COc3ccccc3C1)C2 (stereo not given)	3.402
CCN(CC)c1ccc(NS(=O)(=O)c2cnn(CC)c2)cn1	-19.91
Cc1cn2c(n1)CCC(NC(=O)c1ccc(CS(C)(=O)=O)cc1)C2 (stereo not given)	1.181
CC(C)COC(=O)N1CC(=O)N(CCCc2ccccc2)CC(O)C1 (stereo not given)	111
Cc1cccc(C)c1OCC(=O)Nc1cccn(C)c1=O	-11.46
CCNC(=O)CC1CC2(CCN(C(C)=O)CC2)c2cc(F)ccc21 (stereo not given)	-4.484
CC(CNC(=O)CCc1ccccn1)c1ccsc1 (stereo not given)	1.276
Cn1cc(C(=O)CC2CCCN2C(=O)c2ccc(Cl)cn2)cn1 (stereo not given)	-8.745
O=C(c1ccccc1F)N1CC(c2nc(C3CC3)no2)C1	5.464
CSC(C)C(=O)N1CCN(CC(C)(C)O)CC1 (stereo not given)	-3.379
Cc1nc(CN2CCCC(NCCc3ccccc3Cl)C2)no1 (stereo not given)	-3.863
Cc1cnc(C(=O)NCC2Cc3ccccc3O2)cn1 (stereo not given)	-10.72
CN(C)c1ncc2c(O)nc(C3CCCNC3)cc2n1 (stereo not given)	88.81
CCc1nc2c(c(N(C)Cc3nncn3CCOC)n1)CCNCC2	0.734
CCOC(=O)N1CCC(OC)c2ccccc2N(CC(=O)NC)C(=O)C1 (stereo not given)	117.4
CNC(=O)CCNC(=O)c1cc(Br)c2c(c1)OCCO2	13.5
O=S(=O)(C1CC1)N1Cc2nccn2CC(Cn2cncn2)C1 (stereo not given)	116.3

Compound	Percent Effect [%]
COC1CCN(S(=O)(=O)N2CCCC(c3cccc(C(=O)O)c3)C2)CC1 (stereo not given)	12.84
COCCN1CCC(CN(C)c2nc3c(s2)c(C)nn3C)CC1	20.85
CCCc1nnc(NC2CCN(Cc3ccc(F)c(F)c3)CC2)o1	-13.59
Cc1cc(CNC(=O)NCc2cccs2)no1	116.2
COc1cc(NC(=O)N(C)CCC2CC2)ncn1	6.653
Cc1oc(C(=O)O)cc1S(=O)(=O)Nc1ccc(Cl)c(F)c1	-4.199
Cc1ccc(CN(C)C(=O)CN2CCCC(Cn3cncn3)C2)cc1 (stereo not given)	90.35
CCN1C(=O)CC(c2cnn(C)c2)C12CCN(C(=O)C1CC=CC1)CC2 (stereo not given)	-6.196
O=C(NC[C@H]1OC[C@@H](NCc2ccc(F)cc2)[C@@H]1O)c1ccncc1	-2.517
Cn1ccc(C(=O)N2CCCN(CCCc3ccccc3)CC2)cc1=O	5.22
CCc1nc(CN2CCCN(C(=O)c3c(C)noc3C)CC2)cs1	-12.93
CN(C)CCn1c2c(ccc1=O)CC(NCc1cccnc1)CC2.O=C(O)C(F)(F)F.O=C(O)C(F)(F)F.O=C(O)C(F)(F)F (stereo not given)	-9.426
COc1ccccc1N1CC(NC(=O)Cn2cc(C)nn2)CC1=O (stereo not given)	83.28
Cc1nc(CN(C)CC2CCCN2c2cccnn2)oc1C (stereo not given)	2.068
CCSc1ccc(C(=O)Nc2c(C)nn(C(C)C)c2C)cn1	10.44
CCS(=O)(=O)N1Cc2nccn2CC(Cn2cncn2)C1 (stereo not given)	101.6
Oc1cccc(CN2CCN(C3CCc4ccccc4C3)CC2)c1 (stereo not given)	111.6
OCC(O)CSCc1ccc(Cl)cc1Cl (stereo not given)	-1.817
N#Cc1cccnc1N[C@@H]1c2ccccc2C[C@@H]1O	4.876
Cc1nc(-c2ccoc2)n(CC(=O)NCC(C)C)c1C	121.2
COCCN(Cc1ccncc1)C(=O)C1COc2ccccc2C1 (stereo not given)	-25.57
COCCN1CC[C@@H]2OC[C@H](C(=O)N(C)Cc3ccccn3)C[C@@H]2C1	115.4
Cc1cc(C(=O)N2CCCS2(=O)=O)c(C)o1	122.2
